# Screening data from PubChem BioAssay.
# Most compounds without a hit are left out; they make up all but 3.2% or so of the library.
# p53 reactivation: re-activators of mutant p53. H1299 p53-A138V BP100-luciferase reporter, luminescence, 24 h. Potency, µM (top dose mostly 92.2 µM), inactives show at the highest dose activity change, positive = activation, hits mostly activators. 0.063% of 320,000 active. AID 504706; further: potency means the concentration at half of the fitted maximal effect; % of control where 0% means no effect; nearly all actives have a fitted effect of over 45% in size
#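 p53-null H1299 cells stably carrying temperature-sensitive p53-A138V and a BP100-luciferase reporter were pinned with compounds (4-point, 1:5 series) and held 24 hrs at 37 deg C. Luminescence was read 10 min after detection reagent.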
# Nrf2 activator: Nrf2 pathway activation. AREc32 ARE-luciferase reporter (MCF7-derived line), luminescence, 24 h. Potency, µM (doses to about 46.1 µM), for the others: at the highest dose activation, actives largely listed as activators. 0.31% of 410,000 active. AID 624171; further: potency means the concentration at half of the fitted maximal effect; % of control where 0% means no effect; nearly all actives have a fitted effect of over 65% in size
#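 Steps: seed AREc32_Fluc cells (1000/well, 5% FBS OPTI-MEM); incubate overnight at 37 deg C; add 23 nL compound; incubate 24 hr; add Steady-Glo; hold 30 min RT; read luminescence.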
# Nrf2 block: blocks Nrf2 signaling; Potency, µM (doses to about 46 µM), for inactives: at the highest dose activity change, negative = inhibition, usual class: inhibitors; 2.1% of 360,000 active; A549 ARE-Fluc reporter, luciferase luminescence, 18-24 h; further: potency means the concentration at half of the fitted maximal effect; on the % scale 0 is the no-effect control and ±100 the full control effect; nearly all actives have a fitted effect of over 60% in size
#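 Cells were seeded and rested 2 h, then exposed to compounds for 18-24 h. CellTiter-Fluor was read first as a viability measure. BugLite was added 15 min before the final luminescent read of ARE-luciferase activity in A549 cells.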
# IL2 activator: activates IL-2 in a cell-based reporter assay; 0.065% of 360,000 active; activation, % (series mostly up to about 46 µM); IL-2 activation reporter assay, cell-based qHTS; stimulated with anti-CD3/CD4/CD28 beads; in transgenic mouse T cells; in the data active means activation above about 50%; inconclusive means mostly about 30% to 49%; further: 0% is about no effect
#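 Unstimulated transgenic mouse T cells, 750 per well, received compound and, after 60 minutes, anti-CD3/anti-CD4 bead plus anti-CD28 stimulation. EGFP and DsRed were quantified after 18 hours.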
# A549 tox: kills or reduces viability of A549 cells in Nrf2 counter-screen. Potency, µM (titrated, usually from 46 µM), without a hit: top-dose activity change, negative = cytotoxicity, hits mostly inhibitors. 0.16% of 390,000 active. A549 ARE-Fluc cells, CellTiter-Fluor viability, 18-24 h; further: potency means the concentration at half of the fitted maximal effect; on the % scale 0 is the no-effect control and ±100 the full control effect
#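 A549 ARE_Fluc cells in 5% FBS OPTI-MEM were exposed to compounds in concentration-response for 18-24 h at 37 deg C. Viability was read by CellTiter-Fluor fluorescence (Ex 405/Em 525) after 30 min, before the luciferase read.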
# BRCA1 expr up: BRCA1 expression activation; AID 624202; 1.1% of 380,000 active; MCF7-BRCA1-FFLuc reporter, luminescence, 48 h; response scale: scaled: vehicle 0%, 10 µM genistein 100%; Potency, µM (top dose mostly 46.1 µM), for inactives: at the highest dose activation, most hits filed as activators; further: potency means the concentration at half of the fitted maximal effect; nearly all actives have a fitted effect of over 80% in size
#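 Reporter cells (MCF7, BRCA1 promoter-firefly luciferase) received library compounds across a concentration series for 48 h. End-point luminescence was measured and concentration-effect curves derived after normalization.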
# Starred values were filed as active, the others as inactive; ? = inconclusive; . = no result shown; ! = a repeat was not active; [ ] = another dose, or the depositor's remark. Unless noted, the call rests on the fitted dose curve; in most records, active means well fitted curve in the direction sought with a large enough effect; inconclusive means small, poorly fitted or top-dose-only effect, or another doubt; inactive means no such curve, though single readings can be large; an effect the other way counts as inactive or inconclusive.
SMILES,p53 reactivation,Nrf2 activator,Nrf2 block,IL2 activator,A549 tox,BRCA1 expr up
CCOC(=O)c1ccc(OS(=O)(=O)c2ccccc2)c(OC)c1,?,5%,?,-1,4%,5.6µM*
Cc1ccc(C(=O)Nc2cccnc2)cc1S(=O)(=O)N1CCCCC1,-2%,1%,21µM*,0,-4%,7%
CCOC(=O)c1cccc(NC(=O)Cn2ncc3c(=O)oc4ccccc4c32)c1,.,0%,1%,.,5%,-7%
CCOC(=O)c1cccc(C2=CC(=O)C[C@H](c3ccc(OC)cc3)C2)c1,13µM*,4%,?,1,1%,11µM*
O=C(NCC1CCCO1)c1cccc2c1C(=O)c1ccc(N3CCC(Cc4ccccc4)CC3)cc1S2(=O)=O (configuration not stated),-2%,-2%,21µM*,3,-8%,-82%
COc1ccccc1Nc1nn2c(=O)c3ccc(C(=O)NCCC4=CCCCC4)cc3nc2s1,.,-2%,?,.,?,-71%
COc1ccc(S(=O)(=O)N(C)C[C@H]2Oc3ccc(NC(=O)Nc4ccc(C(F)(F)F)cc4)cc3C(=O)N([C@H](C)CO)C[C@@H]2C)cc1,8%,0%,23µM*,-1,?,-57%
O=C(O)c1ccc(N/N=C2/CCCc3ccccc32)cc1,6%,4%,?,1,9%,7.1µM*
C=CCn1c(COc2cccc(C)c2C)nnc1SCC(=O)N1CCN(c2ccccc2)CC1,-14%,1%,16µM*,1,?,-64%
Cc1cc(C)c2oc(-c3ccc(C)c(NC(=O)/C=C/c4ccco4)c3)nc2c1,.,5.6µM*,23%,.,-4%,-45%
Nc1c(C(=O)N/N=C/c2ccc([N+](=O)[O-])cc2)cnn1-c1ccccc1,8%,-1%,-12%,1,1%,-5%
CC(C)(C)OC(=O)N1CCC(c2nnc(SCc3ccccc3)o2)CC1,.,9%,12µM*,.,-13%,-45%
COC(=O)c1cc2c(cc1NC(=O)c1cnn(-c3ccc(C)cc3)c1-n1cccc1)OCO2,.,-1%,20%,.,1%,.
COCCCNC(=O)CSc1nc(-c2ccc(OC)cc2)[nH]c1-c1ccc(OC)cc1,.,6%,8%,.,-2%,.
COc1ccc(/C=C2\CCCC3C2=NN(C(=O)COC(=O)CNC(=O)c2ccccc2)C3c2ccc(OC)cc2)cc1 (configuration not stated),1%,2%,13µM*,2,.,-1%
COc1ccc(-n2c(=S)[nH]c3cc(C(=O)NCc4ccccc4OC)ccc3c2=O)c(OC)c1,-14%,0%,?,-1,-3%,-22%
Cc1cc(Nc2sc(C(=O)c3ccc(F)cc3)c(N)c2C(=O)Nc2ccc(F)cc2)ccc1Cl,.,-2%,.,.,16µM*,.
CCOc1ccc2nc(N3CCOCC3)nc(C)c2c1,?,1%,?,-1,22%,4.5µM*
CSc1ccc(CCNc2ncnc3onc(C)c23)cc1,.,2%,7.3µM*,.,4%,.
CC1(C)CC(=O)c2cnc(NC3CC3)nc2C1,0%,3%,6%,-6,0%,28%
Cc1c(CCC(=O)N2CCC[C@H]2C(=O)O)c(=O)oc2c(C)c3oc4c(c3cc12)CCCC4,-4%,-3%,6.5µM*,-1,-9%,-27%
Cc1nn(CCc2nn[nH]n2)c2nc(C(F)(F)F)cc(C(F)(F)F)c12,-1%,0%,-4%,0,-7%,-7%
O=C1C=C(NCCc2cc(Br)c(O)c(Br)c2)C(=O)c2ncccc21,.,?,?,-8,23µM*,-95%
CCc1ccc(OCC(=O)NNC(=O)Cc2cccs2)cc1,0%,0%,7%,-6,-5%,-2%
CCOC(=O)CCC(=O)Nc1ncnc2c1C(c1ccccc1)c1c(ccc3ccccc13)O2 (configuration not stated),-4%,0%,6.5µM*!,0,?,-43%
SMILES,p53 reactivation,Nrf2 activator,Nrf2 block,IL2 activator,A549 tox,BRCA1 expr up
COC(=O)C1=C[C@@H](C(=O)OC)[C@@H]2C3=C(C(=O)C2(C)C)[C@H](c2ccccc2)[C@@H]2C(=O)N(c4ccccc4)C(=O)[C@@H]2[C@@H]3C1,.,.,6%,.,-4%,.
Cc1ccc(NS(=O)(=O)c2ccc(OCC(=O)Nc3cccc([N+](=O)[O-])c3)c(C)c2)cc1,-1%,3%,21µM*,-1,?,-45%
CCOC(=O)c1c(C)[nH]c(CCC(=O)NCc2cc(OC)c(OC)c(OC)c2)c1C,.,0%,.,.,16%,.
CN1/C(=C\C(=O)CSc2cccc[n+]2[O-])C(C)(C)c2ccccc21,3%,0%,?,0,-9%,5%
Cc1cc(C(=O)CSc2nnc(-c3ccc(Cl)cc3)n2C)c(C)n1CC1CCCO1 (configuration not stated),-1%,-1%,7%,-2,-9%[1.84 µM],-25%
COCC(=O)Nc1ncc(S(=O)(=O)c2ccc([N+](=O)[O-])cc2)s1,3%,6%,?,1,3%,-12%
CC(C)Cc1ccc(/C=C/C(=O)NC2CC2)cc1,?,3%,?,0,-1%,5.6µM*
Cc1ccc(OCCn2c(-c3ccc(Br)cc3)nc3ccccc3c2=O)cc1C,.,7%,-5%,.,-2%,.
CCN(CC)c1ccc(NC(=O)CN2C(=O)CSc3ncccc32)c(C)c1,15%,0%,10µM*,-3,-4%,-22%
COC(=O)N[C@H](c1ccccc1)[C@@]1(C)C[C@@H]1[C@@H](C)C(=O)Nc1ccc2ccccc2c1,.,0%,18µM*!,0,?,-10%
O=C(COC(=O)/C=C/c1ccccc1[N+](=O)[O-])NCc1ccco1,2%,14µM*,3%,-1,6%,1%
Cc1c(C(=O)NCc2ccccc2)oc2ccc(S(=O)(=O)N3CCC4(CC3)OCCO4)cc12,5%,3%,21µM*,-2,1%,0%
Cc1cc(/C=C(\C#N)C(=O)Nc2ccc(F)cc2)c(C)n1-c1ccc(N2CCOCC2)c([N+](=O)[O-])c1,3%,0%,?,0,-8%,-54%
COc1ccc(C2Nc3ccccc3C(=O)N2Cc2ccccc2)cc1COc1ccc(NC(C)=O)cc1 (configuration not stated),.,.,14%,.,-14%,.
COc1ccc(OC)c(C(=O)COC(=O)c2ccc(C)o2)c1,?,13µM*,-5%,1,-3%,-54%
COc1ccc(-c2nc3n(n2)C(c2ccc(O)cc2)C(C(=O)Nc2cccnc2)=C(C)N3)cc1OC (configuration not stated),.,-1%,4%,.,0%,.
